# Assay results published in PubChem BioAssay AID1745851 (National Center for Advancing Translational Sciences (NCATS), 2022).
# Some of the results follow. Inconclusive results are not listed. The source made the active and inactive calls. Calls follow the shape of the dose curve; as a rule, active = well fitted inhibition curve with a large enough effect; inconclusive = small, poorly fitted or top-dose-only effect; inactive = flat fitted curve, though single readings scatter.
# Assay: Counterscreen for Target Class Profiling of Small Molecule Inhibitors of Methyltransferases
# Conditions: MTase-Glo coupled enzymes, SAH conversion luminescence, no MTase; series mostly up to 57.3 µM; activity change, negative = inhibition: at the top concentration
# Source text: PI: Matthew D. Hall Ph.D. and Quinlin M. Hanson Ph.D. National Center for Advancing Translational Sciences (NCATS) National Institute of Health (NIH) Rockville, MD Target class profiling (TCP) is a chemical biology approach amenable to investigating understudied biological targets. TCP is achieved by developing a generalizable assay platform and applying it to screen a curated set of compound libraries against representative members of a target class. Small molecule methyltransferases (SMMTase) are a subclass of methyltransferase that act on metabolites to modulate signaling pathways, metabolize xenobiotics, or balance the available methyl pool. We screened four curated libraries totaling 27,574 unique compounds against the SMMTases nicotinamide N-methyltransferase (NNMT), phenylethanolamine N-methyltransferase (PNMT), histamine N-methyltransferase (HNMT), glycine N-methyltransferase (GNMT), catechol O-methyltransferase (COMT), and guanidinoacetate N-methyltransferase (GAMT). The data generated by this TCP can be leveraged for informed tool molecule development. For example, in the associated publication we identified a chemotype of HNMT-selective inhibitors. Additionally, we identified a putative SMMTase-selective inhibitor with potential as a tool molecule for studying broader methyltransferase biology. High-through put screening assays were developed at the National Center for Advancing Translational Science (NCATS) for the enzymes NNMT, PNMT, HNMT, GNMT, COMT, and GAMT. Enzymatic activity was measured as a function of SAM cofactor conversion using the MTase Glo kit (Promega) for all enzymes. All assays were performed in 1536-well format with substrates and SAM concentrations at KM values. Enzyme concentration and assay timing were optimized for 10-20% SAM conversion. Initial screening of 27,574 compounds was done as single-point assays using the highest compound concentration (40 uM). 1,434 compounds were identified as hits (at least 50% inhibition) under these conditions. These compounds were replated in 11-point dose response and assayed against NNMT, PNMT, HNMT, GNMT, COMT, GAMT, and a counter-assay. The IC50 and efficacy (maximal response) values were determined for each dose-response curve. These values are also accounted for in the area under the curve (AUC) values.
# PROTOCOL TABLE (as described by Inglese J, Shamu CE and Guy RK. 2007) SEQUENCE No. (e.g., 1, 2, 3, etc.); PARAMETER (e.g., Cells, Incubation, Reagent, etc.); VALUE; DESCRIPTION. 1; Reagent; 3 uL; SAH (16 uM) in reaction buffer, columns 1-48. 2; Reagent; 1 uL; SAM (4x) in reaction buffer, columns 1-48. 3; Controls; 23 nL; DMSO in column 4; sinefungin in DMSO (0 uM - 40 uM) in 7-point 1:2 dilution series (n = 2) in column 2. 4; Compounds; 23 nL; Columns 5-48. 5; Time; 20 min; Incubation. 6; Reagent; 1 uL; MTase-Glo reagent (5X), columns 1-48. 7; Time; 30 min; Incubation. 8; Reagent; 5 uL; MTase-Glo Detection reagent, columns 1-48. 9; Time; 30 min; Incubation. 10; Detection; Luminescence; ViewLux uHTS Microplate Imager (PerkinElmer). NOTES (numbers refer to Sequence numbers above) 1, 2. White Medium Binding 1536-well plates (white, flat bottom, medium binding Cat# AWK010000A, Aurora Microplates, Scottsdale, AZ); Reaction buffer: 50 mM Tris, pH 8.0, 3 mM MgCl2, 1 mM EDTA, 50 mM NaCl, 1 mM DTT, and 0.1 mg/mL BSA; refer to tables 2 and S1 for specific reagent concentrations. 3, 4. Pintool transfer 5, 7, 9. Room temperature 5. Final reaction conditions: 1 uM SAH, 4 uM SAM, 50 mM Tris, pH 8.0, 3 mM MgCl2, 1 mM EDTA, 50 mM NaCl, 1 mM DTT, and 0.1 mg/mL BSA. 7. Conversion of SAH to ADP; MTase Glo Kit (Promega, Madison, WI). 9. Conversion of ADP to ATP and detection by UltraGlo luciferase; MTase Glo Kit (Promega, Madison, WI). 10. Settings: 20 s exposure, 1X binning, high gain, medium speed. REFERENCES: Inglese J, Shamu CE and Guy RK, Reporting data from high throughput screening of small molecule libraries, Nature Chemical Biology, 2007, 3(8): 438-441. doi.org/10.1038/nchembio0807-438. […]
# % is scaled to controls: 0 for no effect and ±100 for the full control effect; potency is read from the fitted curve at half-maximal effect.
SMILES,"activity change, negative = inhibition",Potency
COc1ccccc1-c1[nH]nc2ncc(C(=O)N3CCN(Cc4ccccc4)CC3)nc12,-1.28% [at 85.7 µM] (inactive),
Cc1cnc(C2CCC2)n1C1CCN(C(=O)CCC2CCCC2)CC1,-6.67% (inactive),
COc1ccc(-c2nc3ccncc3[nH]2)cc1,-1.57% [at 114 µM] (inactive),
COc1cc2c(cc1O)NC(=O)CC2c1cn[nH]c1-c1cc(C)ccc1C (configuration not stated),0.234% (inactive),
CC(C)CCN1CC2(CCCN(C(=O)c3ccn(C)c(=O)c3)C2)CCC1=O (configuration not stated),3.19% (inactive),
CCCc1sc(NC(=O)C[C@H]2NC(=O)c3ccccc3NC2=O)nc1C(=O)OC,-0.625% (inactive),
CC1(C)[C@H](Cc2cc(-c3ccccc3)on2)C[C@@H]1NCC1CC1,-2.14% [at 85.7 µM] (inactive),
CCCS(=O)(=O)N1CCCC(Cn2c(C)nc3cccnc32)C1 (configuration not stated),0.0698% (inactive),
Cn1ccc(Nc2cc3c(cn2)CN(CCc2ccccc2)CCN3)n1,-2.16% [at 85.7 µM] (inactive),
CCOc1ccccc1CN1CCC(Cc2nc(-c3cccnc3)n[nH]2)C1 (configuration not stated),-2.28% (inactive),
CC(C)c1nccn1CCCNc1nc(-c2ccncc2)nc2c1cnn2C,1.89% (inactive),
O=C(Nc1ccc2ncnc(N3CCCCC3)c2c1)C1CCCCC1,,9.61 µM (active)
